TRb-SRC2 inh: qHTS for Inhibitors of the Interaction of Thyroid Hormone Receptor and Steroid Receptor Coregulator 2 | Thyroid hormone receptor beta (Homo sapiens), P10828 | TRbeta-SRC2 peptide binding, fluorescence polarization; receptor liganded with 1 µM T3 | Potency, µM (top dose mostly 106 µM), without a hit: top-dose activity change, negative = inhibition, hits mostly inhibitors | 280,000 compounds, 0.065% hits | AID 1469, 2008;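 note: potency is the fitted concentration of half-maximal effect; plate controls were bound peptide for no effect and peptide without receptor for full effect; nearly all actives have a fitted effect of over 50% in size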
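Polarization signal, normalized between peptide-alone and full complex controls, measured compound effects on T3-liganded human TRb LBD (0.6 uM) binding 20 nM Texas Red SRC2 peptide after 5 hr.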
TCR act: Activators of T cell receptors: qHTS campaign. Potency, µM (doses to about 9.22 µM), for inactives: at the highest dose activation of IL-2 secretion, hits mostly activators. 330,000 tested, under 10 active. primary human leukocytes, anti-CD3, IL-2 HTRF, 48 h. AID 504894, 2011; note: % of control where 0% means no effect
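IL-2 release read by HTRF sandwich (Eu cryptate donor, d2 acceptor, 665 nm emission) after 48 hr exposure of primary human leukocytes to compound together with anti-CD3 beads in the absence of co-stimulatory signals.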
TR SRC2 fluor cs: Total Fluorescence Counterscreen for Inhibitors of the Interaction of Thyroid Hormone Receptor and Steroid Receptor Coregulator 2; TRb/SRC2 Texas Red total fluorescence interference; Potency, µM (top dose mostly 106 µM), for inactives: top-dose fluorescence change, negative = quenching; 280,000 compounds, 0.29% hits; AID 1479, 2009; active = well fitted curve in either direction with a large enough effect; inconclusive = small, poorly fitted or top-dose-only effect; note: potency is the fitted concentration of half-maximal effect; % is set by controls: 0 for no effect and ±100 for the full control effect
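Human TRβ ligand-binding domain (0.6 uM) and Texas Red SRC2 peptide (20 nM) in Tris buffer with 1 uM T3 and 5% DMSO were incubated with pinned compound for 5 hr at ambient temperature. Total fluorescence was computed as S + 2P (555/632 nm).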
NPSR antag: qHTS Assay for Antagonists of the Neuropeptide S Receptor: cAMP Signal Transduction; Q6W5P4; CHO-NPSR cells, cAMP TR-FRET, antagonist mode; Potency, µM (top dose mostly 38.3 µM), without a hit: at the highest dose activity change, negative = inhibition, hits mostly inhibitors; 220,000 compounds, 1% hits; AID 1461, 2008; note: potency is the fitted concentration of half-maximal effect; % is set by controls: 0 for no effect and ±100 for the full control effect; nearly all actives have a fitted effect of over 50% in size
TSHR antagonist: Antagonists of the Thyroid Stimulating Hormone Receptor: HTS campaign | Thyrotropin receptor (Homo sapiens), P16473 | TSHR-expressing cells, TSH-stimulated cAMP HTRF, 2 h; stronger effect = lower value | activity change, negative = inhibition, % at 11.5 µM | 330,000 compounds, 0.2% hits | AID 504810, 2011;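 active = activity change below a set negative limit, meaning inhibition stronger than a set level, cut at about -70% in these data; inconclusive = activity change between two set negative limits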; note: % is set by controls: 0 for no effect and ±100 for the full control effect
Target sequence (P16473 whole entry, looked up): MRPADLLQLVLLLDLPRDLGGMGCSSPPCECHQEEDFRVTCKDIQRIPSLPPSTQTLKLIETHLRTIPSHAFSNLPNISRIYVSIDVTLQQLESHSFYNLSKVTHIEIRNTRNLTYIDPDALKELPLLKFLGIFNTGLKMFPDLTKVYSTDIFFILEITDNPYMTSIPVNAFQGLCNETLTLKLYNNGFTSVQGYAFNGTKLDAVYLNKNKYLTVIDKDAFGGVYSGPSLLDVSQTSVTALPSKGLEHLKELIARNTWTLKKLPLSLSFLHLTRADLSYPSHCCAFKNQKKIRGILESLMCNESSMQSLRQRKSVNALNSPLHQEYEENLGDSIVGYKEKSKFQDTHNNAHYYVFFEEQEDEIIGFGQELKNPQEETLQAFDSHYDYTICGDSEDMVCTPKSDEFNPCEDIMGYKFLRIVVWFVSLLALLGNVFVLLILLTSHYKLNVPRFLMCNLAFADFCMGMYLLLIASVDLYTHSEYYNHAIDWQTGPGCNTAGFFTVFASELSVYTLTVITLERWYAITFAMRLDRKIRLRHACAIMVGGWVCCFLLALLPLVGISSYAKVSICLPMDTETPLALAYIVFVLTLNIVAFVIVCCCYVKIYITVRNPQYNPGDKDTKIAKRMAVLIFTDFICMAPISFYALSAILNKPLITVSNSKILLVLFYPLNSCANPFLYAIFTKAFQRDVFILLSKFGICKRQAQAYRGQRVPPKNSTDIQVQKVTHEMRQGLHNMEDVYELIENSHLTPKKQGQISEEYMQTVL
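Inhibition of cAMP made by TSHR-expressing cells under TSH stimulation (4nM final, EC80; 2 h, 37 deg C) is quantified with a one-step lysis HTRF kit, anti-cAMP cryptate versus cAMP-d2.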
FBPA coupling cs: qHTS Assay for Inhibitors of Fructose-1,6-bisphosphate Aldolase from Giardia Lamblia: Coupling assay counterscreen; 290,000 compounds, 0.67% hits; coupling enzyme system counterscreen, AmpLite Red fluorescence; activity change, negative = inhibition, % at 58.2 µM, hits read low; in the data active = activity change below about -30%; note: % is set by controls: 0 for no effect and ±100 for the full control effect
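Compounds tested against the coupling enzymes alone at 57.5 uM final; readout was AmpLite Red fluorescence (525/598 nm) after 20 min at RT.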
Starred values were filed as active, the others as inactive; ? = inconclusive; . = not tested or not shown; ! = repeats disagree; [ ] = remark or other dose. Sampled rows, rich in hits. Any-hit rate of the full collection: about 1%. Unless noted, calls come from the whole dose curve; as a rule, active = well fitted curve in the direction sought with a large enough effect; inconclusive = small, poorly fitted or top-dose-only effect, or another doubt; inactive = no such curve, though single readings can be large; an effect the other way counts as inactive or inconclusive.

SMILES	TRb-SRC2 inh	TCR act	TR SRC2 fluor cs	NPSR antag	TSHR antagonist	FBPA coupling cs
COc1cc(OC)nc(Sc2cccc(Cl)c2C(=O)O)n1	5%[201 µM]	.	-1%[201 µM]	.	.	.
CN(C)C1C(=O)C(C(N)=O)C(=O)C2(O)C(=O)C3C(=O)c4c(O)cccc4C(C)(O)C3C(O)C12 (centres undefined)	18%	.	28µM*[quencher]	.	.	-6
CCOC(=O)c1c(/N=C/c2c(O)n(-c3cccc(C)c3)c(=O)[nH]c2=O)sc2c1CCCC2	-4%	-1%[46.1 µM]	-5%	-26%	9	2
O=c1c(O)c(-c2ccc(O)c(O)c2)oc2c(O)c(O)cc(O)c12	4%	.	-2%	.	.	-57*
CCOP(=O)(OCC)Oc1ccc([N+](=O)[O-])cc1	7%[201 µM]	.	-4%[201 µM]	.	.	.
CCOc1nc(C(Cl)(Cl)Cl)ns1	-10%[201 µM]	.	-4%[201 µM]	.	.	.
CC(=O)NC1N=C(C)N(c2ccccc2)C1=O (centres undefined)	32µM*	0%	1%	-23%[46.1 µM]	.	-78*
CC(C)(c1ccccc1)c1cc(-n2nc3ccccc3n2)c(O)c(C(C)(C)c2ccccc2)c1	-2%[201 µM]	.	-4%[201 µM]	.	.	.
CC(C)[C@@]1(NC(=O)[C@@H]2C[C@@H]3c4cccc5[nH]cc(c45)C[C@H]3N(C)C2)O[C@@]2(O)C3CCCN3C(=O)[C@H](Cc3ccccc3)N2C1=O (some centres undefined)	-5%	.	?	?	.	.
O=C(O)c1ccccc1-c1c2cc(Br)c(=O)cc-2oc2[c]([Hg])c(O)c(Br)cc12	20µM*!	.	45µM*[fluorescent]	.	.	-20
CC(C)C(C(=O)OC(C#N)c1cccc(Oc2ccccc2)c1)c1ccc(Cl)cc1 (centres undefined)	9%[201 µM]	.	0%[201 µM]	.	.	.
Nc1c2c(nc3ccccc13)CCN(Cc1ccccc1)C2	.	8%	.	.	6	-1
CC(C)OCCCNC(=O)c1c(N)n(CC2CCCO2)c2nc3ccccc3nc12 (centres undefined)	-19%	-1%	-2%	-26%[46.1 µM]	-10	-47*
CC[n+]1c(-c2ccccc2)c2cc(N)ccc2c2ccc(N)cc21	35µM*!	8%	45µM*![fluorescent]	.	.	-44*
Cc1cccc(N2C(=O)NC(=O)/C(=C/c3ccc(-c4ccc(C(=O)O)c(Cl)c4)o3)C2=O)c1	0%	.	-2%	1%	-2	4
CCN1C(=O)NC(=O)/C(=C/c2cc(C)n(-c3sc(C)c(C)c3C#N)c2C)C1=O	-4%	-7%[46.1 µM]	-5%	3%	33	-37*
CCOc1ccc(N2C(=O)CC(=O)NC2=O)cc1	.	.	.	.	-2	1
CC(C)[C@@]1(NC(=O)[C@@H]2C=C3c4cccc5[nH]cc(c45)C[C@H]3N(C)C2)O[C@@]2(O)[C@@H]3CCCN3C(=O)[C@H](Cc3ccccc3)N2C1=O	?	.	28%	-51%	2	-40*
CC(C)[C@@]1(NC(=O)[C@@H]2C[C@@H]3c4cccc5[nH]cc(c45)C[C@H]3N(C)C2)O[C@@]2(O)[C@@H]3CCCN3C(=O)[C@H](Cc3ccccc3)N2C1=O	5%	-5%	-1%	2µM*	14	-28
N#CC(CCc1ccc(Cl)cc1)(Cn1cncn1)c1ccccc1 (centres undefined)	0%[201 µM]	.	1%[201 µM]	.	.	.
CC(C)C[C@H]1C(=O)N2CCC[C@H]2[C@]2(O)O[C@](NC(=O)[C@@H]3C=C4c5cccc6[nH]c(Br)c(c56)CC4N(C)C3)(C(C)C)C(=O)N12 (some centres undefined)	0%	6%	0%	1.6µM*	-12	-21
CC(C)=C[C@@H]1[C@@H](C(=O)OCN2C(=O)C3=C(CCCC3)C2=O)C1(C)C	5%[201 µM]	.	-2%[201 µM]	.	.	.
CCOC(=O)c1cc(CC)sc1/N=C/C1C(=O)NC(=S)NC1=O	-2%	8%	3%	-3%	8	-39*
N#CC(C#N)=NNc1ccc(-n2ccc(C(F)(F)F)n2)cc1	-3%	-6%	0%	2.5µM*	-76*	11
CC/C(=N\OC/C=C/Cl)C1=C(O)CC(C2CCOCC2)CC1=O (centres undefined)	0%[201 µM]	.	2%[201 µM]	.	.	.
CCN(CC)S(=O)(=O)c1ccc(NN=C(C#N)C#N)cc1	10%	5%[46.1 µM]	0%	-55%	-70*	2
CC(C)OC(=O)c1c(N)n(CC2CCCO2)c2nc3ccccc3nc12 (centres undefined)	-24%	-3%	-1%	17%[46.1 µM]	2	-10

From PubChem
